# Assay results: PubChem BioAssay (NCI)
# The panel holds about 83,000 compounds, 20% with a hit somewhere; the sample as a whole holds those more often.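 Values shown are percent growth following 48 h exposure of cells in 96-well plates to a single concentration of compound; below 10 was considered active.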 Values without a mark were called inactive. Activity calls are given as the source filed them.
# Tested on: OVCAR-5 ovarian
# Assay: NCI-60 one-dose screen, 48 h (100 = growth as untreated, 0 = no growth, -100 = all killed)
# Settings: 10 µM unless noted
row,Compound,growth
1,C=C(C)[C@@H]1CCC[C@]2(C(=O)OC)CC[C@]3(C)[C@@H](CC[C@@H]4[C@@]5(C)CCCNC(C)(C)[C@@H]5CC[C@]43C)[C@@H]12,86.4%
2,O=C(Nc1ncc(Cc2ccccc2)s1)c1ccc2c(c1)OCCO2,28.5%
3,COc1ccc(-c2cc(-c3ccc(Nc4nc(Nc5ccc(Cl)cc5)nc(Nc5ccc(Cl)cc5)n4)cc3)no2)cc1,86%
4,CNC(=O)c1cc(Oc2ccc3nc(NC(=O)NC(C)C)sc3c2)ccn1,117%
5,O=C1NCCS(=O)(=O)/C1=C\C=C\c1cccc(C(F)(F)F)c1,48.4%
6,NCCNc1ccc([N+](=O)[O-])cc1,115%
7,Clc1ccc2c(NCCCn3cnc4c(N5CCCC5)nc(Cl)nc43)ccnc2c1,101%
8,O=C(/C=C/c1ccc(Cl)cc1)c1ccc(Nc2ccnc3cc(Cl)ccc23)cc1,84.6%
9,Oc1c(Cl)cc(Cl)c2ccc(CN3CCNCC3)nc12,82.4%
10,O=C1c2ccccc2C(=O)c2cc(Cn3c[n+](Cc4ccc5ccccc5c4)c4ccccc43)ccc21,59.3%
11,CC(C)(C#N)c1cc(C(=O)Nc2cc(Nc3ncccc3-c3ncnc4nc[nH]c34)ccc2F)cc(C(F)(F)F)c1,32.1%
12,CC(C)n1cc(C2=C(c3cccc4ccccc34)C(=O)NC2=O)c2cc(Br)ccc21,89.8%
13,O=CN1N=C(c2cccc(Nc3ccncc3)c2)CC1c1ccc2c(c1)OCO2 (stereo not drawn),98.5%
14,CC(=O)Cc1nsc(NC(=O)c2cc(-c3cc(Cl)ccc3Cl)oc2C)n1,111%
15,O=C(O)COc1ccc(F)cc1,109%
16,CC(Cc1cccc2ccccc12)C(N)=O (stereo not drawn),94.9%
17,NC(=N\N=C/c1ccc(Cl)cc1Cl)/C(N)=N\N=C/c1ccc(Cl)cc1Cl,71.6%

row,Compound,growth
1,CCOC(=O)CC1C(CNC(=O)NC)OC(n2cnc3c(NC(=O)Nc4ccccc4)ncnc32)C1O[Si](C)(C)C(C)(C)C (stereo not drawn),99.6%
2,CCc1ccc(Cc2cnc(NC(=O)c3cc(C)oc3C)s2)cc1,55.2%
3,CNc1nc2ncc(-c3c(C)noc3C)cc2n1Cc1ccccc1,67.5%
4,CCCCC1=C(Br)C(=O)c2ncccc2C1=O,112%
5,Cc1ccc2nc(/C=C/c3ccc(N(C)C)cc3)cc(C)c2c1,73.1%
6,CCN(CC)c1ccc(/C=N/NC(=O)c2ccccc2Nc2ccnc(C(F)(F)F)c2)c(O)c1,57.3%
7,COc1cc2ncnc(Nc3ccc(S(=O)(=O)Nc4cc(C)on4)cc3)c2cc1OCCCN1CCOCC1,106%
8,COc1ccc(-c2cc(-c3ccc(N(C)C)cc3)nc(NC(=O)c3cccnc3)n2)cc1,105%
9,CC(=O)/C(Br)=C/c1ccc(Br)o1,95.6%
10,N#CC1=C(N)Oc2c(ccc3cccnc23)C1c1ccccc1 (stereo not drawn),56.3%
11,CCCS(=O)(=O)Nc1cccc(Nc2ncnc3cc(NC(=O)CCl)ccc23)c1Cl,-65% (active)
12,COC(=O)c1nc(-c2ccc(C)cc2)oc1N1CCOCC1,88.1%
13,Cc1ccc(S(=O)(=O)N(CCC(=O)O)c2ccccc2)cc1,111%
14,Nc1ncc(-c2ccc3ncnc(N4CCc5cc(F)c(Cl)cc54)c3c2)cc1C(F)(F)F,20.8%
15,OC1CSSC1Cn1cnc2c(Nc3ccc(F)c(Cl)c3)ncnc21 (stereo not drawn),115%
16,COc1cc2c(c(OC)c1OC)C(=O)CC(c1cccc(C(=O)Nc3ccc(Br)cc3)c1)O2 (stereo not drawn),89.4%

# Tested on: OVCAR-4 ovarian
# Assay: as above
# Settings: 10 µM unless noted
row,Compound,growth
1,C=C(C)[C@@H]1CC[C@]2(COC(=O)c3cccnc3)CC[C@]3(C)[C@H](CC[C@@H]4[C@@]5(C)CCCN(C(=O)c6cccnc6)C(C)(C)[C@@H]5CC[C@]43C)[C@@H]12,37.6%
2,C=C1C(=O)O[C@H]2[C@H]1CC/C(CNC(=O)/C=C/c1cc(OC)c(OC)c(OC)c1)=C\CC[C@@]1(C)O[C@@H]21,14.7%
3,O=S(=O)(c1ccc(NCSc2nc3ccccc3s2)cc1)c1ccc(NCSc2nc3ccccc3s2)cc1,117%
4,COc1ccc(S(=O)(=O)Oc2ccc(-c3sc4cc(OS(=O)(=O)c5ccc(OC)cc5)ccc4c3C(=O)c3ccc(OCCN4CCCCC4)cc3)cc2)cc1,97.7%
5,Nc1nc(N)c2c(n1)NC(c1cccc(Nc3ccnc4cc(C(F)(F)F)ccc34)c1)CC(c1ccc(Cl)cc1)=N2 (stereo not drawn),60.1%
6,COC(=O)[C@H]1Cc2c([nH]c3ccccc23)[C@H](c2ccc3c(c2)OCO3)N1,94%
7,[2H]C([2H])([2H])Oc1c(F)cccc1/C=C/C(=O)/C=C(O)/C=C/c1cccc(F)c1OC([2H])([2H])[2H],89.1%
8,C=C(C)[C@@H]1CCC[C@]2(C(=O)OC)CC[C@]3(C)[C@@H](CC[C@@H]4[C@@]5(C)CCCNC(C)(C)[C@@H]5CC[C@]43C)[C@@H]12,88.1%
9,O=C(Nc1ncc(Cc2ccccc2)s1)c1ccc2c(c1)OCCO2,46.3%
10,COc1ccc(-c2cc(-c3ccc(Nc4nc(Nc5ccc(Cl)cc5)nc(Nc5ccc(Cl)cc5)n4)cc3)no2)cc1,77.4%
11,CNC(=O)c1cc(Oc2ccc3nc(NC(=O)NC(C)C)sc3c2)ccn1,77.8%
12,O=C1NCCS(=O)(=O)/C1=C\C=C\c1cccc(C(F)(F)F)c1,53.4%
13,NCCNc1ccc([N+](=O)[O-])cc1,112%
14,Clc1ccc2c(NCCCn3cnc4c(N5CCCC5)nc(Cl)nc43)ccnc2c1,100%
15,O=C(/C=C/c1ccc(Cl)cc1)c1ccc(Nc2ccnc3cc(Cl)ccc23)cc1,94.7%
16,Oc1c(Cl)cc(Cl)c2ccc(CN3CCNCC3)nc12,37.7%
17,O=C1c2ccccc2C(=O)c2cc(Cn3c[n+](Cc4ccc5ccccc5c4)c4ccccc43)ccc21,47.2%
18,CC(C)(C#N)c1cc(C(=O)Nc2cc(Nc3ncccc3-c3ncnc4nc[nH]c34)ccc2F)cc(C(F)(F)F)c1,46.6%
19,CC(C)n1cc(C2=C(c3cccc4ccccc34)C(=O)NC2=O)c2cc(Br)ccc21,64.9%
20,O=CN1N=C(c2cccc(Nc3ccncc3)c2)CC1c1ccc2c(c1)OCO2 (stereo not drawn),82.7%

row,Compound,growth
1,CC(=O)Cc1nsc(NC(=O)c2cc(-c3cc(Cl)ccc3Cl)oc2C)n1,113%
2,O=C(O)COc1ccc(F)cc1,116%
3,CC(Cc1cccc2ccccc12)C(N)=O (stereo not drawn),107%
4,NC(=N\N=C/c1ccc(Cl)cc1Cl)/C(N)=N\N=C/c1ccc(Cl)cc1Cl,-34% (active)
5,CCOC(=O)CC1C(CNC(=O)NC)OC(n2cnc3c(NC(=O)Nc4ccccc4)ncnc32)C1O[Si](C)(C)C(C)(C)C (stereo not drawn),61.2%
6,CCc1ccc(Cc2cnc(NC(=O)c3cc(C)oc3C)s2)cc1,54.7%
7,CNc1nc2ncc(-c3c(C)noc3C)cc2n1Cc1ccccc1,53.6%
8,CCCCC1=C(Br)C(=O)c2ncccc2C1=O,88.2%
9,Cc1ccc2nc(/C=C/c3ccc(N(C)C)cc3)cc(C)c2c1,85.5%
10,CCN(CC)c1ccc(/C=N/NC(=O)c2ccccc2Nc2ccnc(C(F)(F)F)c2)c(O)c1,33.1%
11,COc1cc2ncnc(Nc3ccc(S(=O)(=O)Nc4cc(C)on4)cc3)c2cc1OCCCN1CCOCC1,94.8%
12,COc1ccc(-c2cc(-c3ccc(N(C)C)cc3)nc(NC(=O)c3cccnc3)n2)cc1,103%
13,CC(=O)/C(Br)=C/c1ccc(Br)o1,86.1%
14,N#CC1=C(N)Oc2c(ccc3cccnc23)C1c1ccccc1 (stereo not drawn),44.9%
15,CCCS(=O)(=O)Nc1cccc(Nc2ncnc3cc(NC(=O)CCl)ccc23)c1Cl,-38.3% (active)
16,COC(=O)c1nc(-c2ccc(C)cc2)oc1N1CCOCC1,109%
17,Cc1ccc(S(=O)(=O)N(CCC(=O)O)c2ccccc2)cc1,114%
18,Nc1ncc(-c2ccc3ncnc(N4CCc5cc(F)c(Cl)cc54)c3c2)cc1C(F)(F)F,33.4%
19,OC1CSSC1Cn1cnc2c(Nc3ccc(F)c(Cl)c3)ncnc21 (stereo not drawn),91.4%
20,COc1cc2c(c(OC)c1OC)C(=O)CC(c1cccc(C(=O)Nc3ccc(Br)cc3)c1)O2 (stereo not drawn),45.6%
